# According to PubChem BioAssay (EPA / NIEHS):
# Calls of active or inactive are those of the source. The calls were made as follows: active = hit-call score of the fitted dose curve at least 0.9, where 1 is the maximum; inactive = score below 0.9.
# Test: UKN4_HCS_LUHMES_cell_viability: Viability Assessment in the University of Konstanz (UKN) Leist Lab Neurite Outgrowth Assay in human LUHMES cells (UKN4) (AID 2284232)
# Outline: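 LUHMES precursors differentiated 2 days, replated at 30000 cells/well without cAMP/GDNF, then compound-treated 24 h. Viability from Hoechst H-33342 and calcein-AM live staining (30 min) by high-content fluorescence imaging; bidirectional fit versus DMSO.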
compound,measurement,value
S=C([S-])NCCNC(=S)[S-].[Mn+2],AC50,3.31 µM (active)
